The record followed here is PubChem BioAssay (NCATS).

Each structure is given as a SMILES string. Where “and” joins values, the source holds several entries; their conditions need not be identical. Identical values can stand only once. A number with no mark means an inactive call. Inconclusive results are not listed. Calls of active or inactive are those of the source. Unless noted, the rule behind the calls is not given here.

Experiment [1] is described as follows: qHTS assay to identify inhibitors of the type 1 interferon - major histocompatibility complex class I in skeletal muscle: Counter screen cell viability and HiBit confirmation (AID 1347412; active = well fitted inhibition curve with a large enough effect; note: potency is the fitted concentration of half-maximal effect; for activity change, negative = inhibition: % is set by controls: 0 for no effect and ±100 for the full control effect; for all read-outs here: nearly all actives have a fitted effect of over 60% in size). The note with it: iHSKM muscle cells + IFN-b, HiBiT or CellTiter-Glo, 24 h; for activity change, negative = inhibition: at 45.9 µM (top of the series). Put shortly:
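After 24 h with human IFN-beta (4 ng/ml) and compound titrations (top 46 uM final, 1:3, 12 points), HLA-B HiBit myoblasts were lysed for either Nano-Glo HiBiT luminescence or CellTiter Glo viability on paired plates.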
Background: Quantitative high-throughput screening tests each substance at several concentrations.

The target in experiment [2] is Nuclear receptor subfamily 1 group I member 2 (Rattus norvegicus) (UniProt Q9R1A7). The experiment in a line: qHTS assay for small molecule activators of the rat pregnane X receptor (rPXR) signaling pathway (AID 651751). Note: 0% is about no effect. The following applies: rPXR reporter cells, luciferase (One-Glo), 24 h.
Chain of Nuclear receptor subfamily 1 group I member 2 (Rattus norvegicus) (Q9R1A7 whole entry, looked up): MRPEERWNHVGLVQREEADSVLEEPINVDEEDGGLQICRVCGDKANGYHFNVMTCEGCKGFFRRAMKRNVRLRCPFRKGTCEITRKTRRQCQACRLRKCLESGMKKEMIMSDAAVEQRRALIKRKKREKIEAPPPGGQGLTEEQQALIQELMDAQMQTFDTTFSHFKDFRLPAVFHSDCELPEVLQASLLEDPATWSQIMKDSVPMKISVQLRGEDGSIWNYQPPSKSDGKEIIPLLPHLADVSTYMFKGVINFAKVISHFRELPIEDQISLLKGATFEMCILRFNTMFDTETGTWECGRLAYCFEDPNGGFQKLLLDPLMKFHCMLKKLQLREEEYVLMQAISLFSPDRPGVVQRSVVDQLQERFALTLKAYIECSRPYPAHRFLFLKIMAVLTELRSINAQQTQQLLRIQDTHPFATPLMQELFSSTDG
Experiment [3] in a line: qHTS assay for small molecule activators of the human pregnane X receptor (PXR) signaling pathway (AID 720659). Note: 0% is about no effect. The note with it: DPX-2 HepG2 CYP3A4-luciferase, 24 h; series mostly up to 92.3 µM.

As to `Cc1cc(Nc2ncc(Cl)c(Nc3ccccc3S(=O)(=O)C(C)C)n2)c(OC(C)C)cc1C1CCNCC1`, the Potency in experiment [1] (Viability) is 27.9 µM (active). Regarding `Cc1ccccc1`, in experiment [2], the max response is -1.25% and 0.145%. Also, in experiment [3], the compound was called inactive. For the compound `CCCCC(CC)COC(=O)CC(C(=O)OCC(CC)CCCC)S(=O)(=O)O` (stereo unspecified), the max response in experiment [2] was 6.97%. Consider `CC1=CCC(C(C)(C)O)CC1` (stereo unspecified), for which, in experiment [2], the max response is -0.27%. The compound was called inactive in experiment [3]. The like results for `CC(C)=O` were, in that order, 2.78% and “inactive”.

On to `CCCCC/C=C\C/C=C\CCCCCCCC(=O)O`, for which the max response in experiment [2] is 6.19% and -3.59%. For the same compound, in experiment [3], the outcome was inactive. Turning to `Nc1ccn([C@H]2CS[C@@H](CO)O2)c(=O)n1`, the compound was called inactive in experiment [3]. Regarding `C[C@@H]1CCN(C(=O)CC#N)C[C@@H]1N(C)c1ncnc2[nH]ccc12`, in experiment [1] (Viability), the activity change, negative = inhibition is -5.51%. Turning to `CC1=C2[C@@H]([C@H](C)CC[C@H]2/C=C(\C)C(=O)O)[C@H](O)C1`, the max response in experiment [2] is -1.26%. Also, the call in experiment [3] was inactive. The like results for `O=CCCCC=O` were, in that order, 2.91% and “inactive”. The corresponding values for `O=C(O)CCC(=O)C(=O)O` are 0.868% and “inactive”. As to `C=C1CC[C@@H]2[C@](C)(CO)[C@H](O)CC[C@@]2(C)[C@@H]1C/C=C1/C(=O)OC[C@H]1O`, the Potency in experiment [1] (HiBiT) was 12.5 µM (active). The activity change, negative = inhibition in experiment [1] (Viability) was -7.87%. `CC(O)CO` (stereo unspecified): the max response in experiment [2] was -2.73% and 0.891%. Besides, the call in experiment [3] was inactive.

As to `CNC(=O)c1ccc(Nc2ncc(C(F)(F)F)c(NCc3nccnc3N(C)S(C)(=O)=O)n2)cc1`, the Potency in experiment [1] (HiBiT) was 3.52 µM (active). Moreover, in experiment [1] (Viability), the activity change, negative = inhibition was -7.39%. Turning to `COc1cc(N2CCC(N(C)C)CC2)ccc1Nc1ncc(Cl)c(Nc2ccccc2P(C)(C)=O)n1`, in experiment [1] (HiBiT), the Potency is 3.13 µM (active). For `O=C(O)CN(CCN(CC(=O)O)CC(=O)O)CC(=O)O`, the max response in experiment [2] was 0.191% and 7.12%. As to `NS(=O)(=O)OC[C@@H]1C[C@@H](n2ccc3c(N[C@H]4CCc5ccccc54)ncnc32)C[C@@H]1O`, the activity change, negative = inhibition in experiment [1] (Viability) was -12.3%. Take `COc1cc2c(Nc3ccc(Cl)c(Cl)c3F)ncnc2cc1OCC1C[C@@H]2CN(C)C[C@@H]2C1` (stereo partly specified): the results for the Potency in experiment [1] (HiBiT) and in experiment [1] (Viability) were 19.8 µM (active) and 17.6 µM (active), respectively. Consider `CCCCCCCC(=O)O`, for which the max response in experiment [2] is 2.58% and -1.34%. In addition, the result in experiment [3] was inactive. For the compound `CCCCCCCC/C=C\CCCCCCCC(=O)O`, the max response in experiment [2] is 0.673% and 2.82%. In addition, the outcome in experiment [3] was inactive. For `CN(C)C/C=C/C(=O)Nc1ccc(C(=O)Nc2cccc(Nc3ncc(Cl)c(-c4c[nH]c5ccccc45)n3)c2)cc1`, the Potency in experiment [1] (HiBiT) is 0.442 µM (active). Further, the activity change, negative = inhibition in experiment [1] (Viability) is -19.3%.

On to `CC(=O)c1cnc2ccc(-c3cc(Cl)c(O)c(Cl)c3)nc2c1NC1CCC(CN(C)C)CC1` (stereo unspecified), for which, in experiment [1] (HiBiT), the Potency was 0.0991 µM (active). In addition, in experiment [1] (Viability), the activity change, negative = inhibition was -15.7%. `CCOC(C)=O`: the compound was called inactive in experiment [3]. As to `CCOc1cc2ncc(C#N)c(Nc3ccc(OCc4ccccn4)c(Cl)c3)c2cc1NC(=O)/C=C/CN(C)C`, the Potency in experiment [1] (HiBiT) is 1.57 µM (active). On to `IC(I)I`, for which the max response in experiment [2] is 0.127% and 1.54%. Further, the compound was called inactive in experiment [3].
